Among the data in PubChem BioAssay (NCI) are growth values, retold here.

This is part of a sample that, as a whole, favours compounds with a hit. Of some 83,000 tested, about 20% had one in any assay.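 48-hour exposure, single concentration, 96-well plates; percent growth endpoint where 0 means no net growth. Active: below 10.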 A number with no mark means an inactive call. Activity calls are given as the source filed them.

Test systems include HCT-15 colon; HT29 colon; SNB-75 CNS; SNB-19 CNS; U251 CNS; PC-3 prostate; SK-MEL-5 melanoma; UACC-62 melanoma; LOX IMVI melanoma; SK-MEL-28 melanoma; SK-MEL-2 melanoma; EKVX NSCLC; SN12C renal; UO-31 renal; TK-10 renal; ACHN renal; CAKI-1 renal; A498 renal; MOLT-4 leukemia; CCRF-CEM leukemia.
Assay in all cases: NCI-60 one-dose screen, 48 h (100 = growth as untreated, 0 = no growth, -100 = all killed)
Conditions in all cases: 10 µM unless noted

For the molecule `O=C1C=CC2(O)OC/C(=C\c3ccccc3)C(O)=C2C1=O` (stereo unspecified), the growth with HCT-15 colon was -6.43% (active); with HT29 colon, 17.8%; in the assay with SNB-75 CNS, 38.8%; in the assay on SNB-19 CNS it was 27.6%; with U251 CNS, -35.2% (active); with PC-3 prostate, 0.717% (active). Further, the growth in the assay on SK-MEL-5 melanoma was 31.3%; in the assay with UACC-62 melanoma it was -64.1% (active); in the assay with LOX IMVI melanoma it was -82.8% (active); with SK-MEL-28 melanoma, 51.9%; with SK-MEL-2 melanoma it was 53.4%; in the assay on EKVX NSCLC it was 54.1%. Besides, the growth with SN12C renal was -30.7% (active); in the assay with UO-31 renal, -91.5% (active); with TK-10 renal, 11.5%; with ACHN renal, -70.5% (active); in the assay with CAKI-1 renal, 10.6%; with A498 renal, 108%. For the same molecule, the growth with MOLT-4 leukemia is 7.42% (active).

With `COCCOC(C)C(/C=N/NC(N)=S)=N/NC(N)=S` (stereo unspecified), the growth in the assay on HCT-15 colon was 51.8%; in the assay with HT29 colon it was 39.5%; with SNB-75 CNS, 120%; in the assay on SNB-19 CNS, 92.8%; with U251 CNS it was 48.5%; in the assay on PC-3 prostate, 27.9%. Also, the growth is 60.8% in the assay with SK-MEL-5 melanoma; 67.1% in the assay on UACC-62 melanoma; 51.1% with LOX IMVI melanoma; 90.1% in the assay with SK-MEL-28 melanoma; 82.5% in the assay with SK-MEL-2 melanoma; 55.7% in the assay with EKVX NSCLC. Further, the growth with SN12C renal is 76.5%; with UO-31 renal, 79.1%; with TK-10 renal it was 92.5%; in the assay on ACHN renal, 66.7%; in the assay with CAKI-1 renal it was 82.6%; in the assay on A498 renal it was 107%. Also, in the assay on MOLT-4 leukemia, the growth is 16.7%.

Turning to `CCCn1c(=S)sc2c(NNC(C)=O)nc(C)nc21`, the growth in the assay on HCT-15 colon is 90.2%; with HT29 colon, 103%; in the assay with SNB-75 CNS, 89.9%; in the assay on SNB-19 CNS, 92.4%; in the assay with U251 CNS, 91.1%; in the assay on PC-3 prostate, 90.3%. Besides, the growth with SK-MEL-5 melanoma is 96.4%; in the assay with UACC-62 melanoma, 93%; with LOX IMVI melanoma, 87%; with SK-MEL-28 melanoma, 141%; with SK-MEL-2 melanoma, 92.5%; in the assay on EKVX NSCLC, 88.5%. For the same molecule, the growth was 101% in the assay with SN12C renal; 90% in the assay on UO-31 renal; 94.5% in the assay on TK-10 renal; 88.1% in the assay on ACHN renal; 70.7% with CAKI-1 renal; 78.1% in the assay with A498 renal. For the same molecule, the growth in the assay with MOLT-4 leukemia was 114%.

With `CC(C)n1c2ccc(Br)cc2c2c3c(c4c5ccccc5ccc4c21)C(=O)NC3=O`, the growth is 83.7% in the assay with HCT-15 colon; 70.3% in the assay on HT29 colon; 103% in the assay on SNB-75 CNS; 102% in the assay with SNB-19 CNS; 98% in the assay on U251 CNS; 89.8% in the assay on PC-3 prostate. Also, the growth in the assay on SK-MEL-5 melanoma is 90.7%; in the assay with UACC-62 melanoma, 101%; in the assay with LOX IMVI melanoma it was 106%; in the assay with SK-MEL-28 melanoma it was 96.5%; in the assay on SK-MEL-2 melanoma, 111%; in the assay with EKVX NSCLC, 86.1%. In addition, the growth was 85.9% in the assay with SN12C renal; 59.2% in the assay with UO-31 renal; 91.8% with TK-10 renal; 68.4% in the assay with ACHN renal; 82.5% in the assay with CAKI-1 renal; 71.8% in the assay on A498 renal. The growth in the assay with CCRF-CEM leukemia was 90.1%; with MOLT-4 leukemia, 75.1%.

Take `C=CN(C(=O)N1CCN(c2cc3c(cc2F)c(=O)c(C(=O)O)cn3C2CC2)CC1)c1nc(-c2ccccc2)cs1`: the growth with HCT-15 colon was 102%; in the assay on HT29 colon, 93.1%; in the assay on SNB-75 CNS it was 109%; in the assay on SNB-19 CNS, 96%; with U251 CNS, 101%; in the assay with PC-3 prostate, 91.1%. The growth with SK-MEL-5 melanoma is 95.7%; with UACC-62 melanoma, 86%; with LOX IMVI melanoma it was 77.5%; in the assay with SK-MEL-28 melanoma it was 101%; with SK-MEL-2 melanoma, 88.3%; in the assay with EKVX NSCLC it was 109%. Besides, the growth was 92.8% in the assay with SN12C renal; 84.7% with UO-31 renal; 105% with TK-10 renal; 91.1% with ACHN renal; -82.3% (active) in the assay on CAKI-1 renal; 76% in the assay on A498 renal. Moreover, the growth with CCRF-CEM leukemia is 93.2%; with MOLT-4 leukemia, 88.2%.

Regarding `O=C(NCCNC(c1ccccc1)C(NCCNC(=O)c1ccccc1)c1ccccc1)c1ccccc1` (stereo unspecified), the growth is 18.8% with HCT-15 colon; 36.7% with HT29 colon; 117% with SNB-75 CNS; 88% in the assay with SNB-19 CNS; 74.7% in the assay on U251 CNS; 70.4% with PC-3 prostate. The growth was 95.7% in the assay with SK-MEL-5 melanoma; 85.2% in the assay on UACC-62 melanoma; 75.6% with LOX IMVI melanoma; 103% with SK-MEL-28 melanoma; 45.9% in the assay with SK-MEL-2 melanoma; 123% with EKVX NSCLC. The growth in the assay with SN12C renal was 97.7%; with UO-31 renal it was 80.3%; in the assay on TK-10 renal it was 97.5%; with ACHN renal, 7.15% (active); with CAKI-1 renal it was 61.6%; in the assay on A498 renal, 112%. For the same molecule, the results for the growth in the assay with CCRF-CEM leukemia and in the assay with MOLT-4 leukemia were 97.1% and 72.2%, respectively.

On to `Cc1cc(O)c(=O)cc2c1C[C@H]1CC(C)(C)/C=C/C[C@]3(C)Oc4cc(=O)c(O)cc(C)c4C[C@H]3C[C@H](O)[C@@]1(C)O2`, for which the growth in the assay on HCT-15 colon was 17.3%; in the assay with HT29 colon it was 7.77% (active); in the assay with SNB-75 CNS, 23.5%; with SNB-19 CNS, 4.62% (active); in the assay with U251 CNS it was 2.67% (active); in the assay on PC-3 prostate it was 10.2%. In addition, the growth with SK-MEL-5 melanoma was -9.26% (active); in the assay on UACC-62 melanoma, -56.5% (active); in the assay with LOX IMVI melanoma, 6.33% (active); with SK-MEL-28 melanoma it was 5.5% (active); with SK-MEL-2 melanoma, -0.26% (active); with EKVX NSCLC, 1.96% (active). In addition, the growth was 0.888% (active) with SN12C renal; -3.55% (active) in the assay with UO-31 renal; 12.8% in the assay with TK-10 renal; 6.64% (active) in the assay on ACHN renal; 0.0892% (active) in the assay with CAKI-1 renal; 12.3% in the assay on A498 renal. Also, the growth with MOLT-4 leukemia is 7.8% (active).

Consider `COc1ccc2cc(C(=O)N3CCC([C@@H](C)C(=O)NCc4ccc5c(c4)OCO5)CC3)[nH]c2c1`, for which the growth in the assay on HCT-15 colon was 83% [50 µM]; in the assay with HT29 colon it was 89.6% [50 µM]; with SNB-75 CNS, -37.6% [50 µM] (active); in the assay on SNB-19 CNS it was 25.8% [50 µM]; in the assay on U251 CNS, 23.6% [50 µM]; in the assay on PC-3 prostate it was 56.5% [50 µM]. The growth was 63.6% [50 µM] with SK-MEL-5 melanoma; 43.7% [50 µM] in the assay with UACC-62 melanoma; 54.7% [50 µM] in the assay with LOX IMVI melanoma; 77.8% [50 µM] in the assay with SK-MEL-28 melanoma; 63.6% [50 µM] with SK-MEL-2 melanoma; 73.4% [50 µM] in the assay with EKVX NSCLC. In addition, the growth was 53.2% [50 µM] in the assay with SN12C renal; 41.5% [50 µM] in the assay on UO-31 renal; 27.1% [50 µM] in the assay with TK-10 renal; 29.4% [50 µM] in the assay on ACHN renal; 60.3% [50 µM] in the assay on CAKI-1 renal; 80.4% [50 µM] with A498 renal. Further, the growth in the assay with CCRF-CEM leukemia was 85.8% [50 µM]; in the assay with MOLT-4 leukemia, 78.2% [50 µM].
